Experimental data taken from PubChem BioAssay AID488969 (Vanderbilt High Throughput Screening Facility, 2010).
Over roughly 110,000 compounds, “z-score” has its median near -0.1; the highest 2% begin near 2. This is one part of a sample in which the highest values are shown more often than they occur. Active and inactive are the calls of the source.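 The calls were made as follows: active = z-score in the third read window above 3 or below -3; inactive = the rest.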

Biological target: Metabotropic glutamate receptor 8 (Rattus norvegicus) (UniProt P70579)
Sequence (P70579 whole entry, looked up): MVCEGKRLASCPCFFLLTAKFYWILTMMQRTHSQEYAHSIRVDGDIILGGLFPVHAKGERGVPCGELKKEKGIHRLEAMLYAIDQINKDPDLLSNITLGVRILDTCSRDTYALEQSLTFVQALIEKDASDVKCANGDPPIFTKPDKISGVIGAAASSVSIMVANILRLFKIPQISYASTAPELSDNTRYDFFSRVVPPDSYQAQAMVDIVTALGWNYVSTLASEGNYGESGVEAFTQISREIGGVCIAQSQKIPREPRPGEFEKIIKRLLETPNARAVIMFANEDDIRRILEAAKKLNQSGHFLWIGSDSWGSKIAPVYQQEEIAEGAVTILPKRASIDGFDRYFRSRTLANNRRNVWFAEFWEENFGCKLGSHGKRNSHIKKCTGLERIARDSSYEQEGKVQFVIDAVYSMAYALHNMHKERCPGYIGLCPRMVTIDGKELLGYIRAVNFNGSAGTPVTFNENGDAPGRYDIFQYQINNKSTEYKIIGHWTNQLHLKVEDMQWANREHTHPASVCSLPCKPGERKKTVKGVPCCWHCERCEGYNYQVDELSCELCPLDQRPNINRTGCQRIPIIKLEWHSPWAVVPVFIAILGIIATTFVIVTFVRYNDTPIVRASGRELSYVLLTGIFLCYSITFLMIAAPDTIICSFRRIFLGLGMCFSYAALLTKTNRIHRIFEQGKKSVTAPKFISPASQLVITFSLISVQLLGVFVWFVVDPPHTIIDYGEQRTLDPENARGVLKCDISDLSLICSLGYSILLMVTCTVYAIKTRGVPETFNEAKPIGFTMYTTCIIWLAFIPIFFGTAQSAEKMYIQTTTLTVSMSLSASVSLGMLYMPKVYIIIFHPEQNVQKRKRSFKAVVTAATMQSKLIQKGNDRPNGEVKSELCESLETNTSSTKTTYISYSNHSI
Assay: mGluR8 Gi/Go-coupled signaling modulation – cell-based, rat, thallium flux, HTS, primary screen (AID 488969)
Settings: HEK293 rat mGluR8, GIRK (G protein-gated inwardly rectifying potassium channel) thallium flux, FluoZin2; at 10 µM; stronger effect = higher value; submaximal glutamate (EC20) added with thallium

Structure (SMILES)	z-score
S=c1[nH]cc(-c2ccccc2)n1-c1ccccc1Cl	0.447
CCOC(=O)c1c(C)oc2ccc(O)c(CN(C)C)c12	0.911
CC(=O)c1cccc(NC(=O)c2ccco2)c1	-0.295
COc1cccc(CNn2cnnc2)c1OCc1ccc(F)cc1	-0.661
O=c1c2[nH]c3ccccc3c2ncn1C1CCCCC1	0.256
CC(C)Cn1c(-c2ccc(Br)o2)n[nH]c1=S	1.12
O=C(NCc1ccccn1)c1cc(-c2ccccc2)nc2ccccc12	-0.314
O=C(C(=O)N1CCCc2ccccc21)c1c[nH]c2ccccc12	0.104
Cc1cccc(C(=O)NC(=S)Nc2ccccc2C(F)(F)F)c1	3.38 (active)
CSc1nc(Sc2ccc(Cl)cc2)c2ccccc2n1	0.0499
Cn1ncc(Br)c1C(=O)N/N=C/c1cccc(OC2CSC2)c1	-0.309
CCOC(=O)c1c(NC2=NS(=O)(=O)c3ccccc32)sc2c1CCC(C)C2 (stereo not given)	0.00913
Cc1ccc(/C=N/n2c(-c3ccco3)n[nH]c2=S)s1	0.259
CCOC(=O)Cc1csc(NC(=O)c2cccc(OC)c2)n1	0.0443
O=C(CSc1ccc(-c2ccco2)nn1)c1ccccc1	7.29 (active)
CCCC(=O)Nc1ccc(NC(=O)C23CC4CC(CC(C4)C2)C3)cn1	5.76 (active)
Cc1cccc(C(=O)NN2C(=O)C3C(c4ccccc4)C=CC(c4ccccc4)C3C2=O)c1 (stereo not given)	0.291
COc1cc(NC(=O)c2ccco2)c(OC)cc1NC(=O)CSc1nnc(-c2cccs2)n1C	-1.07
COC(=O)c1ccc(NC(=O)CCn2c(=O)oc3ccccc32)cc1	2.57
C=CCn1c(SCC)nc(O)cc1=O	-0.0583
O=C(Nc1nccs1)C1CCCN1S(=O)(=O)c1ccc(Cl)cc1 (stereo not given)	0.437
COc1ccc(OCC(O)Cn2c(Nc3ccccc3)nc3c2c(=O)n(C)c(=O)n3C)cc1 (stereo not given)	-0.45
Cc1nc2ccc(NC3=NCCCCC3)cc2s1	0.806
CC(C)C(=O)Nc1ccccc1C(=O)OCC(=O)c1ccc2c(c1)OCCO2	-0.424

Structure (SMILES)	z-score
CC(CN1CCN(C)CC1)OC(=O)c1ccc(Cl)cc1 (stereo not given)	1.05
N#C/C(=C\c1ccc(N2CCOCC2)c([N+](=O)[O-])c1)c1nc2ccccc2[nH]1	2.63
CCOC(=O)CSC1=Nc2ccccc2C2=NC(CC(=O)NCc3ccccc3)C(=O)N12 (stereo not given)	2.91
CCCN(CCC)c1nc2ccccc2nc1C(C#N)C(=O)OC(C)COC (stereo not given)	-3.86 (active)
CN(C)c1ccnc(Oc2ccc(C(C)(C)C)cc2)c1C#N	-0.212
CCOC(=O)c1cc(-c2ccc(OC)cc2)nc2c1c(C)nn2CCC#N	-0.93
Cc1ccc(CNC(=S)Nc2ccc(C)c([N+](=O)[O-])c2)cc1	0.255
O=C(OCC1COc2ccccc2O1)c1c(F)cccc1F (stereo not given)	0.396
CC(=O)N1CCN=C1SCc1ccc(F)cc1	0.0688
Cc1ccc(C(=O)N2CC(C)OC(C)C2)c(Cl)c1 (stereo not given)	-0.0463
CCN(c1ccccc1)S(=O)(=O)c1cc(C(=O)Nc2ccccc2Cl)ccc1F	2.19
Cc1ccc(NC(=O)CSc2nnc(CCCCCNC(=O)OC(C)(C)C)o2)c(C)c1	0.493
Cc1cc(Nc2ccc(Cl)cc2)nc(NCc2ccccc2)n1	-0.173
O=C(CSc1n[nH]c(-c2ccc(S(=O)(=O)N3CCCCC3)cc2)n1)Nc1nccs1	0.951
COc1ccc(S(=O)(=O)n2nc(C)cc2C)c(C)c1C	-0.246
COc1ccc(C)cc1NC(=O)C(=O)NNC(=O)c1ccco1	4.89 (active)
CC(=O)c1nc(N2C(=O)CC(Cc3ccc(C)cc3)C2=O)sc1C (stereo not given)	-0.714
COc1ccc(/C=N/Nc2snc(SC)c2C#N)cc1OC	0.407
CCCCOC(=O)c1ccc(NC(=O)c2ccccc2OC)cc1	-0.0471
O=C(Nc1ccccc1C(=O)N/N=C/c1ccco1)c1ccccc1Cl	0.924
COc1ccc(N=C2SC(C(N)=O)CC(=O)N2CCc2ccc(OC)c(OC)c2)cc1 (stereo not given)	-0.154
CC(=O)NC(CC(=O)Nc1cccc(S(=O)(=O)N2CCCCC2)c1)c1ccccc1 (stereo not given)	0.132
CCC1(C)Cc2c(sc3c2c(=O)n(-c2ccccc2)c(=O)n3C)CO1 (stereo not given)	-0.673
COC(=O)c1sc2nc(SCc3ccccc3C#N)n(N)c(=O)c2c1C	0.247

Structure (SMILES)	z-score
O=c1cc(-c2cccs2)oc2ccc(Cl)cc12	-0.565
Cn1cc([N+](=O)[O-])c(C(=O)N/N=C/c2ccccc2)n1	-0.138
S=c1[nH]cc(-c2ccccc2)n1-c1cccc(Cl)c1	2.94
O=C(COc1ccccc1)NC(=S)N1CCc2ccccc21	10.1 (active)
CCCCN(CC)CCCNC(=O)CS(=O)(=O)Cc1nc(-c2cccc(OC)c2)oc1C	3.63 (active)
Cc1sc(NC(=O)CSc2nnc(-c3ccc(F)cc3)o2)c(C#N)c1C	-0.213
O=c1oc2ccccc2c(N2CCCC2)c1CN1CCCC1	-0.557
CC(C)(C)C1CCC2(CC1)NC(=S)N(c1ccccc1)N2 (stereo not given)	0.0264
CCCCNc1ccc2nsnc2c1[N+](=O)[O-]	-0.137
CCCc1nc(SCC(=O)N2CCC(Cc3ccccc3)CC2)c2c(=O)n(C)c(=O)n(C)c2n1	1.98
CCN=c1sc2ccccc2n1CC(O)COc1ccccc1 (stereo not given)	0.979
O=C1CSC(=S)N1CC1CCCO1 (stereo not given)	-0.08
O=C(Nc1ccccc1)N1CCN(c2ccc(C(F)(F)F)cn2)CC1	-0.362
O=C1CCC2CCCCC2(O)O1 (stereo not given)	-0.0285
O=C(CN1CCN(c2ccccc2)CC1)Nc1cccc(C(F)(F)F)c1	0.756
O=C(CCn1c(=O)sc2ccccc21)Nc1ccon1	-0.246
Cc1nnc(SCC(=O)Nc2ccc3c(c2)OCCO3)s1	0.669
CCN(CC)CCC(=O)Nc1ccc2c(c1)N(C(=O)CN(CC)CC)c1ccccc1CC2	-0.214
C=C(C)C1CC=C(C)/C(=N\NC(=O)CCc2ccccc2)C1 (stereo not given)	-0.339
CCOc1ccc(N2C(=O)CC(SC(=NC)Nc3ccc(F)cc3)C2=O)cc1 (stereo not given)	3.7 (active)
CC(Sc1nc(-c2ccccc2)cc(C(F)(F)F)n1)C(=O)N1CCOCC1 (stereo not given)	-0.153
CSc1nc(C)cc(OCC(=O)N2CCOCC2)n1	0.387
